# According to the supplement of paper PMC10338343:
# ± gives the standard deviation.
# Legend:
# [1] = system: MILI (PIWIL2) piRISC loaded with piRNA #1 (26 nt); assay: pre-steady-state target cleavage rate (min^-1); guide: piRNA #1 5'p-UGAGGUAGUAGGUUGUAUAGUAUCCA; higher = faster piRNA-guided slicing of the target; settings: auxiliary factor: 500 nM mouse GTSF1;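 further: 1 nM active piRISC with 0.1 nM target library at 33 °C single turnover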
# Method in brief: (§1)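 A burst-and-steady-state fit was used to obtain the pre-steady-state cleavage rate. The input data were sequencing reads of uncleaved targets, normalised to depth and to weakly complementary targets, from a […] transcribed, DNA-blocked target RNA library mixed with 1 nM active affinity-purified piRISC holding one synthetic guide, with or without 500 nM GTSF1 partner protein, in HEPES–potassium acetate buffer at 33 °C for 0–8 or 0–960 min. Three trials were pooled and k3 was capped at 0.0001 min^-1.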
# [2] = system: EfPiwi piRISC loaded with piRNA #1 (26 nt); assay: pre-steady-state target cleavage rate (min^-1); auxiliary factor: 500 nM Ephydatia muelleri Gtsf1; guide: piRNA #1 5'p-UGAGGUAGUAGGUUGUAUAGUAUCCA; MIWI and MILI are mouse PIWI proteins and EfPiwi is from a freshwater sponge; tags in brackets are library labels; higher = faster piRNA-guided slicing of the target
# Method in brief: as §1
Sequence,pre-steady-state target cleavage rate [1],pre-steady-state target cleavage rate [2]
GGAGACCUAUCUAUACAUCCUACUACCUGA,0.0957 ± 0.022,0.00459 ± 0.0036
GGAGUGGAUACUAUACAACCUUCAACCUCA,0.00344 ± 0.0019,0.00298 ± 0.0018
GGAGACCAUACUAUACAACCUACUACCAUCA,0.168 ± 0.027,0.0041 ± 0.0029
GGAGAGGAUACUAUGACAACCUACUACCUCA,0.143 ± 0.013,0.102 ± 0.041
GGAGACCAUACAAUACAUCCUACUACCUCA,0.209 ± 0.025,0.00484 ± 0.003
GGAGUGGAUACUAUUACAACCUACUACCUCA,0.155 ± 0.0095,0.131 ± 0.047
GGAGUGCGAUACUAUACAACCUACUACCUCA,0.206 ± 0.013,0.136 ± 0.044
GGAGACCUAUCUAUACAACCUACUACCUCA [g2:g20:cont:t1A],0.11 ± 0.018,0.0119 ± 0.0046
GGAGACCUUACUAUACAACCUACUACGAGA,0.0846 ± 0.02,0.00452 ± 0.0025
GGAGUGGAUUCUAUACAACGUACUACCUCA,0.0287 ± 0.0031,0.00313 ± 0.0019
GGAGUCGAUACUAUACAACCUACUAGCUCA,0.0244 ± 0.0057,0.00304 ± 0.0019
GGAGAGGAUAGUUUACAACCUACUACCUCA,0.0583 ± 0.0089,0.0061 ± 0.0039
GGAGACGAUACUAUACAACCUACUACCUCA [g2:g24:cont:t1A],0.21 ± 0.018,0.0773 ± 0.024
GGAGACCAUACUAUACAACCUACUACCGCA,0.203 ± 0.025,0.00689 ± 0.0023
GGAGACGAUUCUAUACUACCUACUACCUCA,0.213 ± 0.011,0.00459 ± 0.0029
GGAGAGGAUACAAUACUACCUACUACCUCA,0.154 ± 0.013,0.00424 ± 0.0028
GGAGACCUUACUAAUACAACCUACUACCUCA,0.0928 ± 0.01,0.074 ± 0.027
GGAGUGGAUACAAUACAACCUACUACGUCA,0.0406 ± 0.0063,0.0038 ± 0.0016
GGAGUGGAUACUUACAACCUACUACCUCA,0.141 ± 0.012,0.0233 ± 0.011
GGAGUGGAUACUAUACAACCUACUACACUCA,0.128 ± 0.018,0.00464 ± 0.0021

Sequence,pre-steady-state target cleavage rate [1],pre-steady-state target cleavage rate [2]
GGAGACCUAACUAUACAACCUACAUCCUCA,0.0364 ± 0.013,0.00597 ± 0.0051
GGAGUGGAUACUAUACAAGCAACUACCUCA,0.00874 ± 0.0017,0.00256 ± 0.0013
GGAGAGCAUACAAUACAACCUACUACCUCA,0.206 ± 0.017,0.00861 ± 0.0046
GGAGACCAUACUAUACAACCUUCUACGUCA,0.00397 ± 0.0034,0.00387 ± 0.0029
GGAGAGGAUAGUAUACAACCUACUAGCUCA,0.00705 ± 0.0035,0.00348 ± 0.0023
GGAGUGGAUACUAUACAACCACUACCUCA,0.00753 ± 0.002,0.00771 ± 0.0031
GGAGACGAUAUAUACAACCUACUACCUCA,0.154 ± 0.011,0.00621 ± 0.0041
GGAGAGGAUACAAUACAACCUACUUCCUCA,0.0281 ± 0.0083,0.00257 ± 0.002
GGAGUGGAUACUAUACCAACCUACUACCUCA,0.0424 ± 0.0067,0.0596 ± 0.021
GGAGAGGAAACUAUACAACCUACUACCACA,0.155 ± 0.03,0.00262 ± 0.0018
GGAGACCACACUAUACAACCUACUACCUCA,0.221 ± 0.042,0.0344 ± 0.015
GGAGACCUAAGCUAUACAACCUACUACCUCA,0.141 ± 0.028,0.184 ± 0.066
GGAGAGGAUACUAUACAAGCUACAACCUCA,0.0872 ± 0.017,0.00258 ± 0.0015
GGAGACCUAUCUAUGACAACCUACUACCUCA,0.0545 ± 0.0096,0.00594 ± 0.0037
GGAGACCAUUCUAUACUACCUACUACCUCA,0.111 ± 0.013,0.00741 ± 0.0044
GGAGUGGAUACUAUAUCAACCUACUACCUCA,0.143 ± 0.013,0.0851 ± 0.03
GGAGACCAUACUAUACAACCAACUUCCUCA,0.00585 ± 0.003,0.00509 ± 0.0046
GGAGACCAAACUAUACAACCUACUACGUCA,0.042 ± 0.015,0.00503 ± 0.0027
GGAGUGGAAACUAUACAAGCUACUACCUCA,0.257 ± 0.021,0.00579 ± 0.0027
GGAGAGGAUACUAUACAACCUACCACCUCA,0.129 ± 0.018,0.00459 ± 0.002

Sequence,pre-steady-state target cleavage rate [1],pre-steady-state target cleavage rate [2]
GGAGACCAUACUAUACAACCUACUACCAGA,0.169 ± 0.027,0.00458 ± 0.0019
GGAGUGGAUACUAUUCAACCUACAACCUCA,0.0706 ± 0.01,0.00255 ± 0.0022
GGAGUCGAUACUAUACAUCCUACUACCUCA,0.313 ± 0.017,0.0165 ± 0.007
GGAGACCAUACUAUACAACCUACUUGGAGA [g7:g23:cont:t1A],0.00469 ± 0.0036,0.00547 ± 0.0034
GGAGUGGAUACUAUACAAGCUUCUACCUCA,0.0391 ± 0.0037,0.00507 ± 0.0021
GGAGACGAUACUAAUACAACCUACUACCUCA,0.134 ± 0.01,0.0773 ± 0.031
GGAGUGGAUAGUAUACAACCUACUACCUCA,0.0868 ± 0.0069,0.00712 ± 0.0031
GGAGGGGAUACUAUACAACCUACUACCUCA,0.203 ± 0.0091,0.209 ± 0.067
GGAGACCAUACUAUACAACCUACUACCUGA,0.155 ± 0.023,0.00567 ± 0.0018
GGAGUCGUUACUAUACAACCUACUACCUCA,0.158 ± 0.011,0.0129 ± 0.0069
GGAGACCUAUCUAUACAACCUACUACCUA,0.0666 ± 0.0086,0.00487 ± 0.0042
GGAGACCUUACUAUACAACGUACUUCCUCA,0.0242 ± 0.0053,0.00315 ± 0.0021
GGAGACGAUACUAUAACAACCUACUACCUCA,0.142 ± 0.012,0.00793 ± 0.0029
GGAGACCAUACUACACAACCUACUACCUCA,0.215 ± 0.018,0.0182 ± 0.0078
GGAGACCAUACUAUACAACCUACUAACUCA,0.0993 ± 0.021,0.00957 ± 0.0048
GGAGACCUAUGUAUACAACCUACAACCACA,0.0115 ± 0.0032,< 0.0001
GGAGUGGAUACUAUACAAGCUACUACGUCA,0.0651 ± 0.013,0.00405 ± 0.0015
GGAGACCAUACUAUACAACCUACAACCUGA,0.0179 ± 0.0095,0.00439 ± 0.0042
GGAGAGGAUACUAUACAAGCAACUACCUCA,0.00819 ± 0.0023,0.00405 ± 0.0022
